Experimental findings from PubChem BioAssay (EPA / NIEHS) are described below.

Activity calls are given as the source filed them. Rule for the calls: active = hit-call score of the fitted dose curve at least 0.9, where 1 is the maximum; inactive = score below 0.9.

Read-out in this test: Lipoprotein lipase (LPL), LPL (gene 4023)
The experiment in a line: LTEA_HepaRG_LPL: Life Technologies and Expression Analysis (LTEA) Assay for Lipoprotein lipase (LPL) using HepaRG (AID 2283515). The settings on record: mRNA level, 48 h; actives raise or lower the signal. As to the method:
LTEA_HepaRG is a cell based, multiplexed-readout assay that uses HepaRG, a human liver cell line, with measurements taken at 48 hours after chemical dosing on a 96-well plate.LTEA_HepaRG_LPL is one of 102 assay component(s) measured in the LTEA HepaRG cell culture assay. It is a marker of Steatosis.Data from the assay component LTEA_HepaRG_LPL was analyzed into 1 endpoint. This assay endpoint, LTEA_HepaRG_LPL, was analyzed with bidirectional fitting relative to DMSO as the negative control and baseline of activity. Using a type of inducible reporter, measures of mRNA induction for gain or loss-of-signal activity can be used to understand regulation of transcription factor activity. To generalize the intended target to other relatable targets, this assay endpoint is annotated to the esterase intended target family, where the subfamily is lipase.
A total of 1060 chemcials from the ToxCast library were tested in eight-point concentration-response experiments. Cell culture and cytotoxicity assays were conducted at Thermo Fisher Scientific's Custom Services facility (Madison, WI). A single lot of human HepaRG cells (Thermo Fisher Scientific, Frederick, MD) was used for the cell culture experiments. 96-well format collagen type I coated plates of human HepaRG cells were prepared using established methods. Briefly, cryopreserved HepaRG cells were thawed, plated at a density of approximately 100,000 cells/well in HepaRG Thaw, Plate, and General Purpose media (HPRG770, Thermo Fisher Scientific), and incubated for 48 hours. 0.5% DMSO was selected as vehicle control to balance the requisite need of DMSO in HepaRG cultures to maintain differentiation (for example, baseline metabolism, proportions of hepatocytes vs. cholangiocytes), while enabling further hepatic receptor pathway activation (for example, PXR and CAR) in response to chemical exposure. 48 hours after plating, the culture medium was replaced with HepaRG Serum-Free Incudtion Media. Cells were exposed to each test chemical in duplicate and maintained in CO2 incubators for another 48 hours. Chemical plates were thawed to room temperature and 200x concentrations of treatment groups were prepared. 8-point conentration-reponse curves were made with the highest exposure at 100 uM, followed by half-log dilutions, all in 0.5% DMSO. Each test plate contained variouse controls, induction positive controls (1mM phenobarbital), cytotoxicity positive controls ([…] aflatoxin B1), vehicle controls (0.5% DMSO), and total lysis controls (0.5% DMSO). Cell morphology images were taken using an Essen IncuCyte FLR automated microscope, with six 96-well plates imaged in about 24 minutes. Images were captured and exported and JPEG files. Spent culture media was transfered to black-well plates for the LDH assay, and remaining media was sorted at -80 C for later use. Cells were treated with RLT buffer and frozen until shipped for gene expression analysis. Total RNA was isolated from the cell suspension in 75 uL of Buffer RLT (Qiagen, Germantown, MD 20874) by Quintiles/Expression Analysis (Durham, NC) using a custom isolation procedure. Total RNA from each plate well was transferred to a preamplification plate. Fluidigm's 96.96 Dynamic ArrayTM (Fluidigm, Amsterdam, the Netherlands) technology was used for gene expression analyses by quantitative reverse transcription polymerase chain reaction (qRT-PCR, performed by Quintiles/Expression Analysis, Durham, NC)89. Standard TaqManTM Assays (Applied Biosystems/ThermoFisher Scientific, Foster City, CA) were used to assess the expression of 93 genes selected based on their selectivity and sensitivity to important hepatic receptors known to be modulated by environmental chemicals; importance in human hepatocyte functionality; and hepatotoxicity. […]
Regarding `CCOc1ccc(C(C)(C)COCc2cccc(Oc3ccccc3)c2)cc1`, the call was inactive. On the same count and under the same terms, the result for `O=[N+]([O-])c1ccccc1` reads “inactive”; that for `CC(C)(C)OOC(C)(C)C`, “inactive”; that for `CCCCCCCc1ccc(O)cc1`, “inactive”. On to `Nc1ccc2ccccc2c1`, for which the outcome was inactive.

On to `CCCN(CCC)c1c([N+](=O)[O-])cc(C(C)C)cc1[N+](=O)[O-]`, for which the AC50 (commonly the concentration giving half of the maximal activity seen) is 12.5 µM (active). Consider `c1nc[nH]n1`, for which the compound was called inactive. Still for that read-out and setting: the result for `CCOS(=O)(=O)OCC` reads “inactive”; that for `CCCCN(CCCC)SN(C)C(=O)Oc1cccc2c1OC(C)(C)C2`, “inactive”. The same measure, in the same setting: the result for `CC(Cl)(Cl)C(=O)O` reads “inactive”; that for `CCCCc1ccccc1`, “inactive”; that for `O=P(Oc1ccccc1)(Oc1ccccc1)Oc1ccccc1`, “inactive”. Same read-out and setting: to `ClC(Cl)c1ccccc1` belongs “inactive”. Turning to `O=C(O)C(Cl)Cl`, the call was inactive.

Regarding `ClC1=C(Cl)C2(Cl)C3C(Cl)C(Cl)CC3C1(Cl)C2(Cl)Cl` (stereo not given), the compound was classed as inactive. The same measure, in the same setting: to `Nc1cc2c3c(c1)C(c1ccccc1)=N[C@@H](NC(=O)c1cccnc1)C(=O)N3CC2` belongs “inactive”; to `c1cc2c3c(cccc3c1)CC2`, “inactive”. Consider `Cc1ccc([N+](=O)[O-])cc1C`, for which the compound was classed as inactive. Consider `COCCOCCO`, for which the outcome was inactive. `CCNc1nc(Cl)nc(NC(C)(C)C)n1`: the outcome was inactive. Consider `Cc1ccc(N)cc1N`, for which the outcome was inactive. Same read-out and setting: the result for `CCOP(=S)(OCC)SCSCC` reads “inactive”; that for `c1ccc(OP(Oc2ccccc2)Oc2ccccc2)cc1`, “inactive”. Still for that read-out and setting: the result for `Cc1cccc(N)c1` reads “inactive”; that for `Nc1ccc(Cl)cc1`, “inactive”. With `[N-]=[N+]=[N-]`, the concentration at half-maximal activity (AC50) was 72.3 µM (active). As for `O=[N+]([O-])c1ccc(Cl)c(Cl)c1`, the result was inactive. Still for that read-out and setting: to `CN(C)C(=O)Cl` belongs “inactive”; to `CCN(CC)c1ccccc1`, “inactive”; to `Cc1ccc(O)cc1C`, “inactive”. Same read-out and setting: to `CCC(C)(C)c1ccc(O)cc1` belongs “inactive”; to `CCCCN(CCCC)N=O`, “inactive”; to `CCOC(=O)c1ccccc1C(=O)OCC`, “inactive”. `CSC(C)(C)C=NO`: the call was inactive. As for `c1ccc2c(c1)Nc1ccccc1S2`, the concentration at half-maximal activity (AC50) is 65 µM (active). For the compound `CCC1(c2ccccc2)C(=O)N=C(O)NC1=O` (stereo not given), the compound was classed as inactive. On the same count and under the same terms, the result for `CCOP(=S)(Oc1ccc([N+](=O)[O-])cc1)c1ccccc1` (stereo not given) reads “inactive”.

Regarding `OCC1CO1` (stereo not given), the call was inactive. Still for that read-out and setting: to `O=C(O)C1C(C(=O)O)C2(Cl)C(Cl)=C(Cl)C1(Cl)C2(Cl)Cl` (stereo not given) belongs “inactive”; to `ClC(Cl)(Cl)c1ccccc1`, “inactive”.
